miR-122 inh: miR-122 sensor activation | Huh7 psiCHECK-miR122 Renilla luciferase sensor, 48 h | activation, % at 12.5 µM | 0.14% of 340,000 active | AID 623901;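 active means mean activation of 30% or more, with every replicate also reaching 30%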;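 further: 0% = median of neutral control wells and 100% = median of positive control wells; higher luciferase signal means stronger suppression of miR-122 activity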
* hit, by the source's call. The sample as a whole holds a higher share of hits than the screen did.

SMILES | miR-122 inh
C[C@@H]1CN([C@H](C)CO)C(=O)c2cc(C#CCC3CCCC3)cnc2O[C@H]1CN(C)C(=O)CC1CC1 | -6.4
C[C@@H]1CN([C@@H](C)CO)C(=O)Cc2cc(NC(=O)CCCCCC(=O)Nc3ccccc3N)ccc2O[C@@H]1CN(C)Cc1ccc(Oc2ccccc2)cc1 | 12.1
C[C@@H]1CN([C@H](C)CO)C(=O)c2cc(C#CC3(O)CCCC3)cnc2O[C@H]1CN(C)Cc1cncnc1 | 3.1
COc1ccc(NC(=O)N2CCCCN3[C@H](CO)[C@H](c4ccc(C#CCC(C)C)cc4)[C@H]3C2)cc1 | 33.7*
CCC(=O)N(C)C[C@@H]1Oc2ncc(C#Cc3ccc(OC)cc3)cc2C(=O)N([C@H](C)CO)C[C@@H]1C | -0.9
CCCCc1cc(=O)oc2cc(C)cc(OC(C)C(=O)O)c12 (configuration not stated) | 31.7*
N=c1c2c(-c3ccccc3)c(-c3ccccc3)n(Cc3ccco3)c2ncn1CCO | 43.2*
COc1ccc(NC(=O)Nc2ccc3c(c2)OC[C@@H](C)NC[C@H](C)[C@@H](OC)CN(C)C3=O)cc1 | -0.6
CC(C)C#Cc1cnc2c(c1)C(=O)N([C@@H](C)CO)C[C@@H](C)[C@@H](CN(C)Cc1ccccn1)O2 | 7.5
CC(C)CC#Cc1ccc2c(c1)O[C@H](CN(C)C(=O)NC1CCCC1)[C@@H](C)CN([C@@H](C)CO)S2(=O)=O | -29.5
CCS(=O)(=O)Nc1ccc2c(c1)C(=O)N(C)[C@@H]1CC[C@@H](CC(=O)NCCCN3CCOCC3)O[C@H]1CO2 | 67.5*
CCCN(C)C[C@H]1Oc2cc(-c3ccc(OC)cc3)ccc2S(=O)(=O)N([C@H](C)CO)C[C@H]1C | -76.7
CCC(=O)Nc1ccc2c(c1)OC[C@@H](C)N(C(=O)c1ccccc1F)C[C@H](C)[C@@H](OC)CN(C)C2=O | -2.6
CCNC(=O)C[C@@H]1CC[C@H]2[C@@H](COc3ccc(NC(=O)Nc4ccc(F)cc4)cc3C(=O)N2C)O1 | 50.0*
COc1ccccc1-c1ccc2c(c1)O[C@H](CN(C)S(=O)(=O)c1ccccc1)[C@@H](C)CN([C@@H](C)CO)S2(=O)=O | -44.5
CC(C)CC#Cc1cnc2c(c1)C(=O)N([C@@H](C)CO)C[C@@H](C)[C@@H](CN(C)C(=O)Cc1ccccc1)O2 | 9.2
COc1ccc(OC)c(NS(=O)(=O)c2ccc(N3CCCC3=O)cc2)c1 | -120.0
COCC#Cc1ccc2c(c1)O[C@@H](CN(C)Cc1cncnc1)[C@H](C)CN([C@H](C)CO)S2(=O)=O | -6.3
CC(C)C#Cc1cnc2c(c1)C(=O)N([C@@H](C)CO)C[C@@H](C)[C@H](CN(C)C(=O)CC1CC1)O2 | -15.6
C[C@@H]1CN([C@H](C)CO)S(=O)(=O)c2ccc(C3=CCCCC3)cc2O[C@@H]1CN(C)C(=O)CC1CC1 | -1.3
CC(C)C#Cc1ccc2c(c1)O[C@H](CN(C)C(=O)CN(C)C)[C@@H](C)CN([C@H](C)CO)S2(=O)=O | -6.8
C/C=C/c1cnc2c(c1)C(=O)N([C@H](C)CO)C[C@@H](C)[C@@H](CN(C)S(=O)(=O)c1ccc(C)cc1)O2 | 4.3
CC(=O)Nc1ccc(S(=O)(=O)NCCc2ccc(S(N)(=O)=O)cc2)cc1 | -225.6
C[C@@H]1CN([C@H](C)CO)C(=O)c2cc(C#Cc3ccccn3)cnc2O[C@@H]1CN(C)C(=O)CCN1CCCCC1 | 0.6
C[C@@H]1CN([C@H](C)CO)S(=O)(=O)c2ccc(Br)cc2O[C@@H]1CN(C)Cc1ccccn1 | 5.0
SMILES | miR-122 inh
C[C@H](CO)N1C[C@H](C)[C@@H](CN(C)Cc2cncnc2)Oc2cc(C#CC3CCCC3)ccc2S1(=O)=O | -95.2
C[C@@H]1CN([C@H](C)CO)S(=O)(=O)c2ccc(-c3ccccc3)cc2O[C@@H]1CN(C)C(=O)c1ccc2c(c1)OCO2 | 35.6*
CCNC(=O)Nc1ccc2c(c1)C(=O)N(C)[C@H]1CC[C@H](CC(=O)Nc3cccc(F)c3)O[C@@H]1CO2 | 66.7*
CC(=O)N(C)C[C@H]1Oc2cc(C#C[C@H](C)O)ccc2S(=O)(=O)N([C@@H](C)CO)C[C@@H]1C | 0.7
C[C@@H]1CN([C@@H](C)CO)S(=O)(=O)c2ccc(-c3cccc(C#N)c3)cc2O[C@H]1CN(C)C(=O)Nc1ccccc1F | 0.8
C[C@@H]1CN([C@H](C)CO)S(=O)(=O)c2ccc(-c3ccccc3)cc2O[C@H]1CN(C)S(=O)(=O)c1ccccc1F | -6.4
CCN1CCN(Cc2ccc(NC(=O)c3ccc(C)c(NC(=O)c4c[nH]c5cc(C(F)(F)F)ccc5c4=O)c3)cc2C(F)(F)F)CC1 | 32.8*
C[C@@H]1CN([C@@H](C)CO)C(=O)c2cc(-c3cccc(F)c3)cnc2O[C@@H]1CN(C)Cc1ccncc1 | 1.1
COc1cccc(-c2cnc3c(c2)C(=O)N([C@@H](C)CO)C[C@H](C)[C@@H](CN(C)CC2CCOCC2)O3)c1 | -0.5
C[C@H]1CN([C@@H](C)CO)S(=O)(=O)c2ccc(-c3ccncc3)cc2O[C@H]1CN(C)C(=O)C1CC1 | 3.9
O=S(=O)(C/C(=C/CO)S(=O)(=O)c1ccccc1)c1ccccc1 | 72.5*
C[C@H](CO)N1C[C@H](C)[C@@H](CN(C)Cc2ccc(Oc3ccccc3)cc2)Oc2c(NC(=O)C3CCOCC3)cccc2C1=O | -100.0

Assay outcomes deposited in PubChem by Broad Institute.
